Inconclusive results are not listed. Active and inactive are the calls of the source. Calls follow the shape of the dose curve; as a rule, active = well fitted inhibition curve with a large enough effect; inconclusive = small, poorly fitted or top-dose-only effect; inactive = flat fitted curve, though single readings scatter.
Potency is read from the fitted curve at half-maximal effect.

This assay is described as follows: qHTS for Inhibitors of Plasmodium falciparum (7G8) proliferation (AID 504316). Also: nearly all actives have a fitted effect of over 65% in size.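 As to activity change, negative = inhibition: 0% = DMSO vehicle and -100% = 0.29 µM artemisinin full kill.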 As to conditions: P. falciparum 7G8 in erythrocytes, SYBR Green DNA, 72 h; series mostly up to 6.7 µM; activity change, negative = inhibition: at the top concentration. An excerpt: Plasmodium falciparum is a virulent malarial parasite that kills 1-2 million people worldwide each year. Malaria not only inflicts tremendous suffering and morbidity on the human population, but has dramatically influenced the course of civilization with profound sociological and economic implications (Shah, S. 2010). Transmitted by mosquitoes, the sporozoite form of the parasite enters the blood stream to infect hepatocytes, where they become merozoites that infect red blood cells (erythrocytes). Within erythrocytes, merozoites begin a […] cycle of growth and division, after which the parasite is released to infect new red blood cells. Gametocytes, which form within erythrocytes as well, circulate in the bloodstream and are ingested by the mosquito, thereby completing the life cycle (see CDC website). To profile malarial lines for differential chemical responses and to identify inhibitors of malarial growth, an assay that measures P. falciparum growth and replication within erythrocytes was employed. This assay uses a DNA binding fluorescent dye (SYBR Green) to detect parasite DNA following cell lysis. Because mature erythrocytes lack DNA, only Plasmodium-derived DNA is detected. The P. falciparum line cp250, derived from a malarial isolate from Cambodia, (Mu, J., et al. 2010) was added to the panel of lines, Dd2, HB3, 7G8 and GB4 in this study. Laboratory of Assay Development and Screening Technology [ADST] and NIH Chemical Genomics Center [NCGC] Boston University, Chemistry Department, Center for Chemical Methodology and Library Development [CMLD-BU] NIH National Institute of Allergy and Infectious Diseases [NIAID]
ADST Assay Protocol Summary: The 1536-well SYBR Green viability assay was based on the method of Bennett et al (2004) and described previously in 1536-well format (Yuan J., et al. 2009). For screening 3 ul culture medium was dispensed into 1536 well black clear bottom plates (Aurora Biotechnologies) using a Multidrop Combi (Thermo Fisher Scientific Inc.), 23 nL compounds in DMSO were added by a pin transfer (Cleveland, P.H. and Koutz, P.J, 2005) using a pin tool-based delivery system (Kalypsys), and 5 ul of erythrocytes infected with P. falciparum one of five lines (cp250, Dd2, HB3, 7G8 or GB4, 0.3% parasitemia, 2.5% hematocrit final concentration) were added. The plates were incubated at 37C in a humidified incubator in 5% CO2 for 72 h, and 2 ul lysis buffer (20 mM Tris HCl, 10 mM EDTA, 0.16% saponin, 1.6% triton X, 10X SYBR Green I (supplied as 10,000X final concentration by Invitrogen) was added to each well. The plates were mixed for 25 sec with gentle shaking and incubated overnight at room temperature in the dark. The following morning, fluorescence intensity at 485(14) nm excitation and 535(25) nm emission wavelengths was measured on an EnVision (Perkin Elmer) plate reader. Plate reads were normalized relative to the control inhibitor (0.29 uM artemisinin) and vehicle (DMSO) wells present on each plate and then corrected by an algorithm using vehicle-only control plates at the beginning and end of the compound plate stack. References Shah, S. (2010). The Fever: how malaria has ruled humankind for 500,000 years. New York, Sarah Crichton Books. CDC web site, http://www.cdc.gov/malaria/about/biology/index.html Mu, J., Myers, R.A., Jiang, H., Liu, S., Ricklefs, S., Waisberg, M., Chotivanich, K., Wilairatana, P., Krudsood, S., White, N.J., et Plasmodium falciparum genome-wide scans for positive selection, recombination hot spots and resistance to antimalarial drugs Nature Genetics 2010, 42, pp 268-271 Bennett TN, Paguio, M., Gligorijevic, B., Seudieu, C., Kosar, A. D., Davidson, E., and Roepe, P. D. Novel, rapid, and inexpensive cell-based quantification of antimalarial drug efficacy Antimicrobial Agents Chemother. 2004, 48(5): pp 1807-10 Yuan J, Johnson RL, Huang RL, Wichterman J, Jiang HY, Hayton K, Fidock DA, Wellems TE, Inglese J, Austin CP, Su XZ. […]
In the case of `CCCCC1=CC2=C(c3ccco3)C(=O)C(C)(OC(=O)c3ccc(OC)cc3)C(=O)C2=CN1Cc1ccco1` (stereo not given), the Potency result was “inactive”.

Turning to `CC[C@H](C)[C@@H](NC(=O)O[C@H]1C(=O)c2ccc(OC)cc2O[C@@H]1c1ccc2c(c1)OCO2)C(=O)OC`, the “activity change, negative = inhibition” value was -3.32% (inactive).

With `CCCCn1c(C)cc2c(c1=O)[C@H]1O[C@](CCCC)(Cc3cc(C#N)ccc31)O2`, the Potency was 1.9 µM (active).

As to `CCCCC1=CC2=CC(=O)C(C)(O)C(=O)C2=CO1` (stereo not given), the “activity change, negative = inhibition” value is -0.205% (inactive). With `COC(=O)c1ccccc1C[C@]1(C(=O)OC)C=C[C@H](C)[C@@H](c2ccccc2)N1C(=O)C(F)(F)F`, the “activity change, negative = inhibition” value was -3.65% (inactive). On the same count and under the same terms, under `CCOC(=O)CN1C(=O)NC(c2cccc(F)c2)C(C(C)=O)=C1C` (stereo not given) stands -9.11% (inactive). On to `CCN1C(=O)[C@@H]2[C@H]3[C@H](O)[C@H](O)CC(=NOC[C@@H](O)COCc4ccco4)[C@@H]3CC[C@H]2C1=O`, for which the Potency entry was “inactive”. On the same count and under the same terms, next, `C=CC[C@@H]1C=C[C@H](ON=C(C)CCN2CCCc3nc(C)c(C)cc32)[C@H](CO)O1`: 0.0757 µM (active). Regarding `CCN1C(=NCc2ccco2)N[C@@H](c2ccccc2)[C@H](C(=O)OC)[C@H]1C`, the “activity change, negative = inhibition” value is 22.8% (inactive). The same measure, in the same setting: next, `CC(=O)c1ccc(OCc2ccccc2)c(C)c1O`: 3.64% (inactive); `COC(=O)c1nnc(C(=O)NCc2ccccc2)c2[nH]c3ccccc3c12`: 1.64% (inactive); `C=CCN1C=C2C(=O)C(C)(OC(=O)C3CCCC3)C(=O)C=C2C=C1c1ccsc1` (stereo not given): 2.32% (inactive). Take `C[C@@H]1CC2=CCCC2[C@]2(O1)C(=O)Nc1cccc(Br)c12` (stereo not given in full): the “activity change, negative = inhibition” value is 3.08% (inactive). The same measure, in the same setting: next, `C[C@@H]1CC2CCC[C@@H]2[C@]2(O1)C(=O)Nc1cccc(Br)c12` (stereo not given in full): -9.3% (inactive); `O=C1CCC=C1C(O)CCc1ccccc1` (stereo not given): -42.8% (inactive); `COC1=C[C@H](C(=O)NCc2ccccn2)[C@@]2(C)Cc3ccccc3[C@@H]2CC1=O`: -9.41% (inactive). As to `COc1cc(C(CC2=CCCCC2)NC(=O)C(F)(F)F)cc(OC)c1OC` (stereo not given), the “activity change, negative = inhibition” value is -17.7% (inactive).

On to `COC(=O)N[C@@H](CCc1ccccc1)[C@]1(C(C)=O)CCCC1=O`, for which the “activity change, negative = inhibition” value is 4.93% (inactive). In the case of `COC(=O)CC=C[C@H](C)[C@@H](OCc1ccccc1Br)C(C)C`, the “activity change, negative = inhibition” value is 10.5% (inactive). The same measure, in the same setting: next, `COCC=CC1=CC2=CC(=O)C(C)(OC(=O)c3cnc4ccccc4n3)C(=O)C2=CN1Cc1ccccc1` (stereo not given): -3.71% (inactive); `Cc1ccc(C#C[C@@H]2C=C[C@H](Oc3ccc4c(c3)OCO4)[C@@H](CO)O2)c(C)c1`: -7.4% (inactive); `C=CCOC(=O)NC(c1ccc(F)c(F)c1)C(C(C)=O)C(=O)OC` (stereo not given): -2.49% (inactive). In the case of `CCN1C(=O)N[C@@H](c2ccccc2)[C@H](C(=O)OC)[C@H]1C`, the Potency entry was “inactive”. On the same count and under the same terms, under `COC(=O)CCCC1=CC2=CC(=O)C(C)(OC(=O)c3cccs3)C(=O)C2=CN1C1CC1` (stereo not given) stands “inactive”; under `COC(=O)c1c(C(=O)OC)c2c3cc(OC)c(OC)cc3cc([Si](C)(C)C)n2c1C(=O)OC`, 1.51 µM (active); under `COC(=O)CCC(=O)OC1(C)C(=O)C=C2C=C3CCCN3C=C2C1=O` (stereo not given), “inactive”. Consider `C=CCN1C(=O)[C@]2(O[C@H](C)CC3=CCCC32)c2c(Br)cccc21` (stereo not given in full), for which the “activity change, negative = inhibition” value is -12.2% (inactive).

Consider `COC(=O)CCCC1=CC2=C(c3ccccc3)C(=O)C(C)(OC(=O)C3CCCC3)C(=O)C2=CN1Cc1ccco1` (stereo not given), for which the Potency entry is “inactive”. Same read-out and setting: next, `C=CC[C@](C)(O)c1ccccc1`: 1.51 µM (active).

Regarding `CC(C)C(=O)NC(=O)[C@@H]1CCCN1C(=O)C=Cc1ccccc1`, the “activity change, negative = inhibition” value was 1.16% (inactive). Take `C=CC[C@@H]1C=C[C@@H](Oc2ccc(OC)cc2)[C@H](COC(=O)c2ccc(Br)cc2)O1`: the “activity change, negative = inhibition” value was -2.81% (inactive). On the same count and under the same terms, next, `O=C1[C@@H]2[C@H]3[C@H](O)[C@H](O)CC(=NOC[C@@H](O)COCc4ccco4)[C@@H]3CC[C@H]2C(=O)N1C[C@@H]1CCCO1`: 1.22% (inactive); `O=C1CCCC=C1C(O)COCc1ccccc1` (stereo not given): -1.06% (inactive); `CCN(CCNC(=O)[C@H]1C=C(OC)C(=O)C[C@@H]2c3ccccc3C[C@]12C)C(C)=O`: 0.879% (inactive). Take `CCN1C(=NCc2ccccc2)N[C@@H](c2ccccc2)[C@H](C(=O)OC)[C@H]1C`: the “activity change, negative = inhibition” value is -4% (inactive). In the case of `COCC1=C(C(=O)OC)C(c2ccccc2)N(C(C)=O)C(=O)N1` (stereo not given), the “activity change, negative = inhibition” value is 16.5% (inactive).

`COC(=O)C1=C(C)N(Cc2ccccc2)C(=NCc2ccc3c(c2)OCO3)NC1CCc1ccccc1` (stereo not given): the “activity change, negative = inhibition” value is 4.57% (inactive).

For `CC1(OC(=O)CCc2ccccc2)C(=O)C=C2C=C(c3ccc(C#N)cc3)N(C(CO)CO)C=C2C1=O` (stereo not given), the Potency result is “inactive”. In the case of `CCCCC1=CC2=C(c3ccco3)C(=O)C(C)(OC(=O)c3ccc(OC)cc3)C(=O)C2=CN1c1ccc(OC)cc1` (stereo not given), the “activity change, negative = inhibition” value is 0.697% (inactive).

For the compound `C=CC1=C2C=C(C3CC3)N(CCOC)C=C2C(=O)C(C)(OC(=O)c2ccco2)C1=O` (stereo not given), the Potency entry was “inactive”.

These data come from PubChem BioAssay (NCATS).
